Where “and” joins values, the source holds several entries; their conditions need not be identical. Equal values may be shown once. In all, about 5,500 compounds went through this assay and about 2,000 (36%) were called active. Roughly 18% stayed inconclusive and do not appear here. No stated cut-off is given here; in the data, active means normalized growth mostly below about 0.91 (no sharp cut-off); inconclusive means no clear call, values can overlap the other calls; inactive means mostly above about 0.92. This is one part of the list.
Assay: chemical genetic growth profiling, strain panel (AID 1159580);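 further: tested at 20 µM; growth read once vehicle control cultures reached saturation at 30 °C; 1 = growth at the plate median or of vehicle wells; lower values mean less growth of the strain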
Details: S. cerevisiae deletion strains, growth OD
[1] = locus YDL101C, strain DUN1, hits give low values
[2] = locus YHR030C, strain SLT2, hits give low values
[3] = locus YHR079C, strain IRE1, hits give low values
[4] = locus YJL095W, strain BCK1, hits give low values
[5] = locus YJR066W, strain TOR1, hits give low values
[6] = locus YLR113W, strain HOG1, hits give low values
[7] = locus YNL183C, strain NPR1, hits give low values
[8] = locus YOR061W, strain CKA2, hits give low values
[9] = locus YOR231W, strain MKK1, hits give low values
[10] = locus YPL256C, strain CLN2, hits give low values

Measured: normalized growth

C[C@]12CC[C@H](O)C[C@H]1CCC1C2CC[C@]2(C)[C@@H](C3=CC(=O)OC3)[C@@H](O)C[C@]12O (some centres undefined)
inactive: locus YBR021W, strain FUR4, hits give low values 1.02 | locus YBR229C, strain ROT2, hits give low values 1.02 | locus YCL029C, strain bik1, hits give low values 1.01 | locus YDL035C, strain GPR1, hits give low values 1.08 | locus YDL074C, strain BRE1, hits give low values 1.1 | [1] 1.02 | locus YDL185W, strain tfp1, hits give low values 0.974 | locus YDL192W, strain arf1, hits give low values 1.02 | locus YDR101C, strain arx1, hits give low values 1 | locus YDR150W, strain NUM1, hits give low values 1.03 | locus YDR162C, strain NBP2, hits give low values 1.03 | locus YDR318W, strain mcm21, hits give low values 0.998 | locus YDR388W, hits give low values 0.984 | locus YDR502C, strain sam2, hits give low values 1.01 | locus YEL061C, strain CIN8, hits give low values 1.02 | locus YER110C, hits give low values 0.997 | locus YER155C, strain BEM2, hits give low values 1 | locus YER167W, strain BCK2, hits give low values 1.02 | locus YGL078C, strain dbp3, hits give low values 0.982 | locus YGL086W, strain mad1, hits give low values 1 | locus YGL248W, strain PDE1, hits give low values 1.05 | locus YGR078C, strain PAC10, hits give low values 1.03 | locus YGR135W, strain pre9, hits give low values 1 | locus YGR229C, strain SMI1, hits give low values 1.13 | locus YGR252W, strain gcn5, hits give low values 0.962 | [2] 1 | locus YHR079C, strain IRE1 (second series), hits give low values 0.983 | [3] 0.982 | locus YHR094C, strain hxt1, hits give low values 0.982 | locus YHR129C, strain ARP1, hits give low values 1.03 | locus YHR200W, strain rpn10, hits give low values 0.995 | locus YIL066C, strain RNR3, hits give low values 1.03 | locus YIL073C, strain SPO22, hits give low values 1.07 | locus YIL125W, strain kgd1, hits give low values 1.02 | locus YIR030C, strain dcg1, hits give low values 0.994 | [4] 1.07 and 0.981 | locus YJL134W, strain LCB3, hits give low values 1.02 | locus YJL168C, strain set2, hits give low values 0.975 | locus YJL187C, strain SWE1 (second series), hits give low values 1.04 | locus YJR043C, strain POL32, hits give low values 1.06 | [5] 0.968 | locus YKL009W, strain mrt4, hits give low values 1.01 | locus YKL068W, hits give low values 0.994 | locus YKL085W, strain MDH1 (second series), hits give low values 0.996 | locus YKL085W, strain MDH1, hits give low values 0.996 | locus YKL190W, strain CNB1, hits give low values 1.02 | locus YKR001C, strain vps1, hits give low values 1.03 | locus YLR039C, strain RIC1, hits give low values 1.15 | locus YLR058C, strain SHM2, hits give low values 1.04 | locus YLR102C, strain apc9, hits give low values 0.989 | [6] 0.975 | locus YLR262C, strain YPT6, hits give low values 1.16 | locus YLR268W, strain sec22, hits give low values 1 | locus YLR330W, strain CHS5, hits give low values 1.02 | locus YLR342W, strain FKS1 (second series), hits give low values 1.05 | locus YLR371W, strain rom2, hits give low values 1 | locus YLR418C, strain cdc73, hits give low values 1.01 | locus YML016C, strain PPZ1, hits give low values 1.03 | locus YML032C, strain rad52, hits give low values 1 | locus YML124C, strain tub3, hits give low values 0.987 | locus YMR078C, strain ctf18, hits give low values 0.986 | locus YMR223W, strain ubp8, hits give low values 1 | locus YMR307W, strain GAS1, hits give low values 1.19 | locus YNL067W, strain RPL9B, hits give low values 1.01 | locus YNL153C, strain GIM3, hits give low values 1.04 | [7] 0.93 | locus YNL233W, strain BNI4, hits give low values 1.06 | locus YNL250W, strain rad50, hits give low values 1.01 | locus YNL271C, strain bni1, hits give low values 0.999 | locus YNL298W, strain CLA4, hits give low values 0.994 | locus YNL307C, strain MCK1, hits give low values 0.98 | locus YNR052C, strain pop2, hits give low values 0.987 | locus YOL006C, strain TOP1, hits give low values 1.27 | locus YOL012C, strain htz1 1.03 | locus YOL147C, strain pex11, hits give low values 0.993 | [8] 1.03 | locus YOR069W, strain VPS5, hits give low values 1.02 | locus YOR136W, strain idh2, hits give low values 0.991 | locus YOR144C, strain elg1, hits give low values 0.989 | locus YOR184W, strain ser1, hits give low values 1.05 | [9] 0.982 | locus YOR316C, strain cot1, hits give low values 1 | [10] 1.03 | locus YPR119W, strain clb2, hits give low values 0.982 | locus YPR141C, strain kar3, hits give low values 0.997 | locus YPR163C, strain tif3, hits give low values 0.997 | locus YPR167C, strain met16, hits give low values 0.99 | strain wtn01, hits give low values 1.02

N#Cc1ccc2[nH]cc(CCN(Cc3ccccc3)Cc3ccccc3)c2c1
inactive: locus YAR019C, strain CDC15, hits give low values 0.989 | locus YBL105C, strain PKC1, hits give low values 0.991 | locus YBR135W, strain CKS1, hits give low values 0.99 | locus YBR136W, strain MEC1, hits give low values 0.984 | locus YBR160W, strain CDC28, hits give low values 0.989 | locus YDL017W, strain CDC7, hits give low values 0.99 | locus YDL028C, strain MPS1, hits give low values 0.977 | [1] 0.98 | locus YDL108W, strain KIN28, hits give low values 0.983 | locus YDL132W, strain cdc53, hits give low values 0.985 | locus YDL214C, strain PRR2, hits give low values 0.943 | locus YDR052C, strain DBF4, hits give low values 0.992 | locus YDR054C, strain cdc34, hits give low values 0.978 | locus YDR226W, strain ADK1, hits give low values 0.978 | locus YDR477W, strain SNF1, hits give low values 0.969 | locus YER123W, strain YCK3, hits give low values 0.918 | locus YER133W, strain GLC7, hits give low values 0.964 | locus YFL009W, strain cdc4, hits give low values 0.982 | locus YFL029C, strain CAK1, hits give low values 0.986 | locus YFR003C, strain YPI1, hits give low values 0.992 | locus YFR019W, strain FAB1, hits give low values 0.967 | locus YFR028C, strain CDC14, hits give low values 0.982 | locus YGR040W, strain KSS1, hits give low values 0.956 | locus YGR052W, strain FMP48, hits give low values 1.05 | locus YGR092W, strain DBF2, hits give low values 0.943 | [2] 1.13 | [3] 1.07 | locus YHR082C, strain KSP1, hits give low values 1.05 | locus YHR205W, strain SCH9, hits give low values 0.962 | locus YIL147C, strain SLN1, hits give low values 0.987 | [4] 1.07 | locus YJL128C, strain PBS2, hits give low values 0.953 | locus YJL157C, strain FAR1, hits give low values 0.954 | locus YJR016C, strain ILV3, hits give low values 0.991 | locus YJR066W, strain TOR1 (second series), hits give low values 0.926 | [5] 1.07 | locus YKL048C, strain ELM1, hits give low values 0.964 | locus YKL067W, strain YNK1, hits give low values 0.969 | locus YKL101W, strain HSL1, hits give low values 0.954 | locus YKL193C, strain SDS22, hits give low values 0.987 | locus YKL203C, strain TOR2, hits give low values 1.04 | [6] 1.01 | locus YLR133W, strain CKI1, hits give low values 0.98 | locus YLR403W, strain SFP1, hits give low values 0.962 | locus YML070W, strain DAK1, hits give low values 0.95 | locus YMR001C, strain CDC5, hits give low values 0.988 | locus YMR205C, strain PFK2 (second series), hits give low values 0.972 | locus YMR277W, strain FCP1, hits give low values 0.993 | locus YNL006W, strain LST8, hits give low values 0.983 | locus YNL020C, strain ARK1, hits give low values 0.98 | locus YNL161W, strain CBK1, hits give low values 0.993 | [7] 1.05 | locus YNL207W, strain RIO2, hits give low values 0.979 | locus YNL222W, strain SSU72, hits give low values 0.986 | locus YNL307C, strain MCK1 (second series), hits give low values 0.98 | locus YOL078W, strain AVO1, hits give low values 0.987 | locus YOL136C, strain PFK27, hits give low values 0.957 | [8] 0.955 | locus YOR119C, strain RIO1, hits give low values 1.01 | [9] 1.06 | locus YOR329C, strain SCD5, hits give low values 0.993 | locus YPL031C, strain PHO85, hits give low values 0.97 | locus YPL153C, strain RAD53, hits give low values 0.954 | locus YPL204W, strain HRR25, hits give low values 0.97 | locus YPL209C, strain IPL1, hits give low values 0.994 | [10] 1.05 | locus YPR025C, strain CCL1, hits give low values 0.992 | locus YPR106W, strain ISR1, hits give low values 0.984 | locus YPR111W, strain DBF20, hits give low values 0.976 | strain NNK1, hits give low values 0.983 | strain TSCII, hits give low values 0.993
